Structures are written as SMILES.

Here are results for 30 compounds from the supplement of paper PMC13380429.

In assay [1] the test system is Vero E6 infected with SARS-CoV-2. Put plainly: morphology score (similarity to uninfected cells); higher = more like uninfected cells. The conditions noted are these: 24 h.
For assay [2] the test system is unchanged. Put plainly: SARS-CoV-2 infection rate relative to infected DMSO; higher = more infection, active = 60 or less. The following applies: 24 h.

Turning to `C[C@]12N[C@H](Cc3ccccc31)c1ccccc12` [dizocilpine-(-)] (10 µM), the morphology score in assay [1] was found to be 0.247. Also, in assay [2], the SARS-CoV-2 infection rate is 106% (inactive).
On the same counts, the results for `O=C(C(c1ccccc1)c1ccccc1)N1CCN(CC(O)COc2cccc3ncccc23)CC1` (stereo not given) [dofequidar] (10 µM) are 0.14 and 89.5% (inactive).
For `c1ccc(C(NCCNC(c2ccccc2)c2ccccc2)c2ccccc2)cc1` (10 µM), in assay [1], the morphology score turned out to be 0.14. Moreover, the SARS-CoV-2 infection rate in assay [2] was 101% (inactive).
On the same counts, the results for `CNc1nc(-c2ccc3c(N)n[nH]c3c2)cc(N2C[C@@H](C(=O)NC3CCCCC3)CC[C@H]2C)n1` (0.833333 µM) are 0.0384 and 106% (inactive).
In turn, `O=C(Cc1ccc(-c2ccc(OCCN3CCOCC3)cc2)cn1)NCc1ccccc1` (10 µM) showed a morphology score in assay [1] of -0.5. Further, the SARS-CoV-2 infection rate in assay [2] is 112% (inactive).
In assay [1], `NC(=O)CN1C=CCC(C(N)=O)=C1` [caricotamide] (10 µM) came in with a morphology score of 0.109. The SARS-CoV-2 infection rate in assay [2] was 106% (inactive).
For the compound `C1CCC(C(CC2CCCCN2)C2CCCCC2)CC1` (stereo not given) [perhexiline] (0.833333 µM), the morphology score in assay [1] is -0.219. In assay [2], the SARS-CoV-2 infection rate was 114% (inactive).
In assay [1], `COc1cc(/C=C(\C#N)C(N)=O)cc(CSc2nc3ccccc3s2)c1O` [tyrphostin-AG-825] (10 µM) returned a morphology score of -0.108. Also, in assay [2], the SARS-CoV-2 infection rate was 108% (inactive).
`Cc1ccc(/C=C2/C(=O)C3(C)CCC2C3(C)C)cc1` (stereo not given) [3-(4-methylbenzylidene)camphor] (10 µM): the morphology score in assay [1] is -0.0397. Besides, in assay [2], the SARS-CoV-2 infection rate was 114% (inactive).
`Cc1noc(C)c1-c1cc(O)cc([C@@H](O)c2ccccc2)c1` (10 µM) returned a morphology score in assay [1] of 0.154. Also, the SARS-CoV-2 infection rate in assay [2] is 104% (inactive).
On the same counts, the results for `Cc1cccc(C(C)c2c[nH]cn2)c1C` (stereo not given) [medetomidine] (10 µM) are -0.0614 and 102% (inactive).
Consider `Nc1ccc(S(=O)(=O)c2ccc(N)cc2)cc1` [dapsone] (10 µM), for which the morphology score in assay [1] was -0.179. For the same compound, the SARS-CoV-2 infection rate in assay [2] was 99.5% (inactive).
For `CC(=O)c1ccc2c(c1)N(CCCN1CCN(CCO)CC1)c1ccccc1S2` [acetophenazine] (10 µM), the morphology score in assay [1] was 0.201. Moreover, the SARS-CoV-2 infection rate in assay [2] is 96.5% (inactive).
On the same counts, the results for `NC(=O)CCCCC1CCSS1` (stereo not given) [lipoamide] (10 µM) are -0.0248 and 108% (inactive).
The compound `C=C1C(=O)O[C@@H]2[C@H]3O[C@]3(C)CC/C=C(\C)CC[C@@H]12` [parthenolide-(alternate-stereo)] (0.833333 µM) gave a morphology score in assay [1] of 0.111. Moreover, in assay [2], the SARS-CoV-2 infection rate is 106% (inactive).
`COc1cc(S(C)(=O)=O)ccc1Nc1nc2ccc(-c3ccc(NC(=O)[C@H](C)c4ccc(F)cc4)cc3)cn2n1` (10 µM): the morphology score in assay [1] is -0.122. Moreover, the SARS-CoV-2 infection rate in assay [2] was 105% (inactive).
In the case of `N#CC(c1ccccc1)(c1ccccc1)c1ccccc1Cl` (10 µM), the morphology score in assay [1] was found to be 0.164. Moreover, in assay [2], the SARS-CoV-2 infection rate is 89% (inactive).
`CC1(C)CC(=O)c2c(C(F)(F)F)nn(-c3ccc(C(N)=O)c(N[C@H]4CC[C@H](O)CC4)c3)c2C1` (10 µM) registered a morphology score in assay [1] of 0.196. In assay [2], the SARS-CoV-2 infection rate was 102% (inactive).
The compound `Oc1ccc2ccccc2c1Cc1c(O)ccc2ccccc12` (10 µM) showed a morphology score in assay [1] of 0.0699. For the same compound, the SARS-CoV-2 infection rate in assay [2] is 104% (inactive).
In turn, `CC(C)c1cc2c(cc1S(=O)(=O)O)[C@@]1(C)CCC[C@@](C)(C(=O)O)[C@@H]1CC2` [ecabet] (10 µM) had a morphology score in assay [1] of 0.0527. The SARS-CoV-2 infection rate in assay [2] was 102% (inactive).
The compound `N[C@@H](CCC(=O)N[C@@H](CSN=O)C(=O)NCC(=O)O)C(=O)O` [S-nitrosoglutathione] (10 µM) registered a morphology score in assay [1] of 0.164. The SARS-CoV-2 infection rate in assay [2] is 104% (inactive).
On the same counts, the results for `C=C1CC[C@@H]2[C@](C)(CO)[C@H](O)CC[C@@]2(C)[C@@H]1C/C=C1/C(=O)OC[C@H]1O` [andrographolide] (0.833333 µM) are 0.123 and 106% (inactive).
In turn, `CN1CCC(CNc2ccc3ncc(-c4cccc(OC(F)(F)F)c4)n3n2)CC1` (0.833333 µM) displayed a morphology score in assay [1] of 0.201. In addition, the SARS-CoV-2 infection rate in assay [2] was 108% (inactive).
Consider `CC(C)c1nc(N(C)S(C)(=O)=O)nc(-c2ccc(F)cc2)c1/C=C/[C@@H](O)C[C@@H](O)CC(=O)O` [rosuvastatin] (0.833333 µM), for which, in assay [1], the morphology score was 0.322. Besides, the SARS-CoV-2 infection rate in assay [2] is 99% (inactive).
On to `O=C(O)CCCCN(CCc1ccccc1OCc1ccc(CCc2ccccc2)cc1)Cc1ccc(C(=O)O)cc1` [cinaciguat] (10 µM), for which the morphology score in assay [1] was -0.0659. In assay [2], the SARS-CoV-2 infection rate is 102% (inactive).
`CCCN(CCC)[C@H]1CCc2ccc(O)cc2C1` [7-hydroxy-DPAT] (10 µM): the morphology score in assay [1] was -0.355. Further, in assay [2], the SARS-CoV-2 infection rate was 122% (inactive).
Turning to `Cc1ccnc(NC(=O)C(C)c2cccc(C(=O)c3ccccc3)c2)c1` (stereo not given) [piketoprofen] (10 µM), the morphology score in assay [1] is -0.109. Besides, the SARS-CoV-2 infection rate in assay [2] was 107% (inactive).
`O=C(O)[C@H]1CN(C/C=C/P(=O)(O)O)CCN1` [midafotel] (10 µM) registered a morphology score in assay [1] of 0.0949. In addition, in assay [2], the SARS-CoV-2 infection rate was 89% (inactive).
`CCNC1(C(N)=O)CCN(c2ncnc3c2nc(-c2ccccc2Cl)n3-c2ccc(Cl)cc2)CC1` (10 µM) displayed a morphology score in assay [1] of -0.024. In assay [2], the SARS-CoV-2 infection rate was 108% (inactive).
For the compound `CCCCC1CCC(c2nc(-c3ccncc3)no2)CC1` (stereo not given) (10 µM), in assay [1], the morphology score was -0.00672. Also, the SARS-CoV-2 infection rate in assay [2] is 104% (inactive).
